Hit rate of the full screen: of about 5,500 compounds, about 2,000 (36%) were called active. Another 18% or so got no clear call; they are omitted. Rule as the data show it: active = normalized growth mostly below about 0.91 (no sharp cut-off); inconclusive = no clear call, values can overlap the other calls; inactive = mostly above about 0.92. Some of the results follow.
Assay: chemical genetic growth profiling, strain panel (AID 1159580);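 also: tested at 20 µM; growth read once vehicle control cultures reached saturation at 30 °C; 1 = growth at the plate median or of vehicle wells; lower values mean less growth of the strain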
Conditions: S. cerevisiae deletion strains, growth OD

Measured: normalized growth

Cc1[nH]c(=O)c(C#N)cc1-c1ccncc1
inactive: locus YAL013W, strain DEP1, hits give low values 1.02 | locus YAL040C, strain CLN3, hits give low values 1 | locus YCL061C, strain MRC1 (second series), hits give low values 1.01 | locus YDR363W, strain ESC2, hits give low values 1.04 | locus YER002W, strain NOP16, hits give low values 0.997 | locus YGR078C, strain PAC10, hits give low values 1.01 | locus YMR263W, strain SAP30, hits give low values 1.01 | locus YMR307W, strain GAS1, hits give low values 1.01 | locus YNL153C, strain GIM3, hits give low values 1.01 | locus YNL175C, strain NOP13, hits give low values 1.01 | locus YNL197C, strain WHI3, hits give low values 1.01 | locus YNL224C, strain SQS1, hits give low values 1.01 | locus YNL322C, strain KRE1, hits give low values 1.01 | locus YOR083W, strain WHI5 (second series), hits give low values 1.01 | locus YPL241C, strain CIN2, hits give low values 0.998

From PubChem BioAssay AID1159580 (chemical genetic matrix, 2015)
